Viability (% of control) and Potency data for nine compounds are collected here from PubChem BioAssay (NCATS).

Experiment [1] is described as follows: High-throughput drug toxicity screening in the BPDCN cell line Cal-1 (AID 1224825; call rule not given here). As to conditions: Cal-1 BPDCN cell viability, qHTS; at 45.8 µM (top of the series). Summed up:
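Percent activity derived from CellTiter-Glo luminescence, scaling DMSO to 100% and 9.2 uM final bortezomib to 0%. BPDCN Cal-1 cells (500/well, RPMI plus 10% FBS) incubated with compounds 48 hours at 37C before reading.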

The nature of experiment [2]: qHTS assay for measurement of the activity of small molecule inhibitors on Zika virus induced Caspase-3 activity in human iPSC derived neural progenitor cells (hNPCs) (AID 1224857). Further: % of control where 0% means no effect; nearly all actives have a fitted effect of over 65% in size. In outline: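 Human iPSC-derived neural progenitor cells pretreated 1 hr with compounds, then infected with Zika virus (2 FFU/cell) for 6 hours at 37 C. Caspase-3/7 measured by Caspase-Glo luminescence; % inhibition calculated from induction scaled to uninfected (0%) and infected (100%) wells.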
On the technique in general: qHTS replaces the single test concentration by a dilution series.

The nature of experiment [3]: qHTS assay for measurement of the activity of small molecule inhibitors on Zika virus induced Caspase-3 activity in human astrocytoma cells (AID 1224859).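 Further: plate controls were ZIKV-infected untreated cells for no effect and uninfected cells for full effect.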 Summed up: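 SNB-19 astrocytoma cells, 250/well, pretreated 1 h with compounds, then Zika virus at 2 FFU/cell for 6 h at 37 C; Caspase-Glo 3/7 luminescence after 30 min; percent inhibition normalised to uninfected and infected controls.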

Experiment [4] is described as follows: qHTS Screen of the MIPE 4.0 Collection Against Ewings Sarcoma (RDES) (AID 1259252). Further: nearly all actives have a fitted effect of over 35% in size. Further: potency means the concentration at half of the fitted maximal effect. In outline:
(§1)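 Cells plated in serum-containing RPMI (5% FBS) and treated with compound dilutions for 48 h. Readout luminescent viability; normalization relied on vehicle (no inhibition) and media-only columns (full inhibition).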

Experiment [5] can be described thus: qHTS Screen of the MIPE 4.0 Collection Against Ewings Sarcoma (EW8) (AID 1259255). Further: nearly all actives have a fitted effect of over 35% in size. Further: potency means the concentration at half of the fitted maximal effect.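 On Viability: 100% = DMSO-treated cells and 0% = medium-only wells without cells.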 Summed up:
as §1

Experiment [6] in a line: qHTS Screen of the MIPE 4.0 Collection Against Ewings Sarcoma (TC32) (AID 1259256). Further: nearly all actives have a fitted effect of over 45% in size. Further: potency means the concentration at half of the fitted maximal effect. Summed up:
as §1

Experiment [7] is described as follows: P-glycoprotein substrates identified in KB-8-5-11 adenocarcinoma cell line, qHTS therapeutic library screen (AID 1346987). Further: nearly all actives have a fitted effect of over 65% in size. Further: potency means the concentration at half of the fitted maximal effect. Summed up:
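Human cervical adenocarcinoma KB-8-5-11 cells, selected in colchicine to over-express P-gp and assayed without it, were exposed for 72 h to titrated compounds. An ATP-based luminescent viability signal gave AC50.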

Experiment [8] in a line: NS1 protein of Zika virus - qHTS assay to identify small molecule inhibitors in human HEK 293 cells (AID 1347053). Further: nearly all actives have a fitted effect of over 55% in size. Further: potency means the concentration at half of the fitted maximal effect. Summed up: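 Read-out is a two-antibody TR-FRET for ZIKV NS1, normalized between uninfected cells and infected cells. Compound added 1 h before MR766 infection at MOI 0.5; human HEK 293 cells incubated 24 h, 37 C.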
Experiment [9] is described as follows: qHTS Screen of the MIPE 4.0 Collection Against Ewings Sarcoma (TC71) (AID 1259253). Further: nearly all actives have a fitted effect of over 40% in size. Further: potency means the concentration at half of the fitted maximal effect. Summed up: as §1
Experiment [10] is described as follows: Natriuretic polypeptide receptor (hNpr1) antagonism - Pilot counterscreen GloSensor control cell line (AID 1347045; calls by dose curve; further: on the % scale 0 is the no-effect control and ±100 the full control effect). Summed up: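 The SNP-driven cGMP luminescence signal (50 uM, 20 min, room temperature) was measured in GloSensor HEK293 control cells. Compounds were tested as a LOPAC titration series and preincubated for 30-50 min.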
On the technique in general: Counterscreens check selectivity or assay interference.

Experiment [11] has as its target Atrial natriuretic peptide receptor 1 (Homo sapiens) (UniProt P16066). As to the kind of experiment: Natriuretic polypeptide receptor (hNpr1) antagonism - Pilot screen (AID 1347049; calls by dose curve;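 further: HEK293 cells with hNpr1 and GloSensor cGMP luciferase stimulated by 0.1 nM hNppA; agonist-evoked cGMP luminescence read 20 min after hNppA addition; on the % scale 0 is the no-effect control and ±100 the full control effect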). Summed up: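 Receptor antagonism read as cGMP-dependent luminescence in hNpr1/pGS-40F HEK293 cells: pre-read after 30 min compound exposure, post-read 20 min after hNppA agonist at 0.1 nM final, all at room temperature, protected from light; A-71915 titration as control.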

Experiment [12] concerns the target Atrial natriuretic peptide receptor 2 (Homo sapiens) (UniProt P20594). In words: Natriuretic polypeptide receptor (hNpr2) antagonism - Pilot subtype selectivity assay (AID 1347050; calls by dose curve; further: on the % scale 0 is the no-effect control and ±100 the full control effect). In outline:
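Antagonist mode: compounds (LOPAC1280, seven 1:5 dilutions) added 30 min before 1 nM hNppC stimulation of hNpr2-HEK293 cGMP-sensor cells; luminescence read before and 20 min after agonist at ambient temperature.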

The structures appear in SMILES notation. Values joined by “and” are separate entries in the source; they are usually repeats but may differ in a detail not shown here. Equal values may be shown once. Records with an inconclusive call do not appear. Some structures have more than one record in an assay (separate samples or runs), and their calls can disagree. Active and inactive are the calls of the source. Unless noted, the call rests on the fitted dose curve; in most records, active means well fitted curve in the direction sought with a large enough effect; inconclusive means small, poorly fitted or top-dose-only effect, or another doubt; inactive means no such curve, though single readings can be large; an effect the other way counts as inactive or inconclusive.

Sequence of Atrial natriuretic peptide receptor 2 (Homo sapiens) (P20594 whole entry, looked up): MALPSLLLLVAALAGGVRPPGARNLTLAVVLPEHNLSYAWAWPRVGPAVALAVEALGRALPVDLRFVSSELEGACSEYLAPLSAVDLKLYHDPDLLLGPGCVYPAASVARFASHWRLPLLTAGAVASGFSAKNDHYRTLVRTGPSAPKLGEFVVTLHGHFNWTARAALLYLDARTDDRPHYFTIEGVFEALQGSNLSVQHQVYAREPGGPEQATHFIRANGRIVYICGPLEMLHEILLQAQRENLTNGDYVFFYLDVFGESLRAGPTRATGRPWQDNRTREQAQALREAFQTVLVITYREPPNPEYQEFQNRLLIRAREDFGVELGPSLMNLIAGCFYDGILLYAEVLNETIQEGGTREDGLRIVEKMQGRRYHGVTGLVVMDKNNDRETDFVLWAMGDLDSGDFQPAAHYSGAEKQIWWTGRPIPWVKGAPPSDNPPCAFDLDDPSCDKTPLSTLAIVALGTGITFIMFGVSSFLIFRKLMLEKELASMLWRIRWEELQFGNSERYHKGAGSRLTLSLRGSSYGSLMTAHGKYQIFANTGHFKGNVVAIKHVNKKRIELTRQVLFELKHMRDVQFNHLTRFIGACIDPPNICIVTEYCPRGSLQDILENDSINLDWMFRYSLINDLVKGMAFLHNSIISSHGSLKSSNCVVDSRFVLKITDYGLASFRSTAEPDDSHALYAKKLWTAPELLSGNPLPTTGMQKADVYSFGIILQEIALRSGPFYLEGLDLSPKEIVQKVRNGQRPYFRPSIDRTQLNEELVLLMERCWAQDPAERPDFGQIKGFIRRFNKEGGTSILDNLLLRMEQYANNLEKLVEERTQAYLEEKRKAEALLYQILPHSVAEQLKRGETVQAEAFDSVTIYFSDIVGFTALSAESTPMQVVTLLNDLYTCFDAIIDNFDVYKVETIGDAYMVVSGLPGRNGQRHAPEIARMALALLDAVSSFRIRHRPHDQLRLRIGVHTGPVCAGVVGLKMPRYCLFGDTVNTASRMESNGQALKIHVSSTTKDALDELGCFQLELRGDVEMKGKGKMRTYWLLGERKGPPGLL
Sequence of Atrial natriuretic peptide receptor 1 (Homo sapiens) (P16066 whole entry, looked up): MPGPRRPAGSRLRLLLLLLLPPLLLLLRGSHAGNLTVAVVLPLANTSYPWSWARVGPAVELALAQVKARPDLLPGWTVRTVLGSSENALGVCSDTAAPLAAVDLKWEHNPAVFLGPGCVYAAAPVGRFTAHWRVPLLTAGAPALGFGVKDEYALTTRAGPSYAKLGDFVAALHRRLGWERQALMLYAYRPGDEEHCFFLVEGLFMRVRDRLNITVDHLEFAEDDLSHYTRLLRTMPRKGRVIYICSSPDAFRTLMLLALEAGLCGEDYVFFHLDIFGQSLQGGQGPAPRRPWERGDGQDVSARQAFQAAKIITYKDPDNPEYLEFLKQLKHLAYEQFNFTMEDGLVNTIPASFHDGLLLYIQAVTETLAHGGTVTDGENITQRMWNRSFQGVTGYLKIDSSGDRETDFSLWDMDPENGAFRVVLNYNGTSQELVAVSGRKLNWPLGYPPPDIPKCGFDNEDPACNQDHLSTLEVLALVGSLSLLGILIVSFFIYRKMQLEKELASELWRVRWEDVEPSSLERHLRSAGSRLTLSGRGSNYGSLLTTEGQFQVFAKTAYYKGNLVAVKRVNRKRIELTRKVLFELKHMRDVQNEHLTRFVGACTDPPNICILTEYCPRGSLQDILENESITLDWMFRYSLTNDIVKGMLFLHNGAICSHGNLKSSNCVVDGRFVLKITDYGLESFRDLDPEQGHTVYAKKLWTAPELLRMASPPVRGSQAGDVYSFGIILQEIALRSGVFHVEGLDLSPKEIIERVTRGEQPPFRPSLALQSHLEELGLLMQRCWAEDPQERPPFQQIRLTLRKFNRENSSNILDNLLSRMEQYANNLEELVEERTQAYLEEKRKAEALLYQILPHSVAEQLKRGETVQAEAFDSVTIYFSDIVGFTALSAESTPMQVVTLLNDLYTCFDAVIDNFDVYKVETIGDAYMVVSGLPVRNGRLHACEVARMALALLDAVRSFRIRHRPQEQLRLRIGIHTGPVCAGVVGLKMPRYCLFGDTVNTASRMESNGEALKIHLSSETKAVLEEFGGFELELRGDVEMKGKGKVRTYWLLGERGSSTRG

Regarding `CCN1CCN(C(=O)Cc2ccc(Nc3ncc(F)c(Nc4ccc(C(=O)Nc5ccccc5Cl)cc4)n3)cc2)CC1`, the viability (% of control) in experiment [1] was found to be 2.31%. The Potency result in experiment [2] and in experiment [3] was “inactive” in each case. The Potency in experiment [4] was 8.33 µM (active); in experiment [5], 2960 nM (active); in experiment [6], 4180 nM (active); in [7], 2.96 µM (active) and 1.16 µM (active); in experiment [8], 11.8 µM (active).
Turning to `C[C@@H]1CC[C@H]2[C@@H](C)C(=O)O[C@@H]3O[C@@]4(C)CC[C@H]1[C@]32OO4`, the viability (% of control) in [1] amounted to 98.1%. In addition, the Potency entry in experiment [2], in experiment [3], in [7] and in experiment [8] was “inactive” in each case. The Potency was 18.7 µM (active) in [4] and 3.72 µM (active) in [9].
In the case of `C[C@]12CC[C@H]3[C@@H](CCC4=CC(=O)CC[C@@]43C)[C@H]1CC[C@H]2OC(=O)CCC1CCCC1`, the viability (% of control) in [1] is 104%. The Potency result in experiment [2], in experiment [3], in [4], in [5], in [6] and in experiment [7] was “inactive” each time. Also, in experiment [8], the Potency entry is “inactive”.
For `C[C@]12CC[C@@H]3[C@@H](CCC4=CC(=O)CC[C@@H]43)[C@@H]1CC[C@@H]2OC(=O)CCc1ccccc1`, the viability (% of control) in [1] was 104%. The Potency entry in experiment [2], in experiment [3], in experiment [4] and in [8] was “inactive” in each case. For the same compound, the Potency in experiment [9] was 9.35 µM (active).
With `CC[C@@]1(O)C(=O)OCc2c1cc1n(c2=O)Cc2cc3ccccc3nc2-1`, in experiment [1], the viability (% of control) was found to be 3.88%. In addition, the Potency result in experiment [2], in experiment [3], in [10], in experiment [11] and in experiment [12] was “inactive” in each case. Further, the Potency in experiment [4] was 0.0132 µM (active); in [5] it was 11.8 nM (active); in experiment [6], 3.7 nM (active); in experiment [8], 11.8 nM (active) and inactive.
As for `CC1=C(O)C(=O)C=C2C1=CC=C1[C@@]2(C)CC[C@@]2(C)[C@@H]3C[C@](C)(C(=O)O)CC[C@]3(C)CC[C@]12C`, the viability (% of control) in experiment [1] was found to be 7.21%. In addition, the Potency entry in experiment [2] and in experiment [3] was “inactive” each time. In addition, the Potency in [4] is 1.32 µM (active); in [5], 935 nM (active); in experiment [6], 833 nM (active); in [7] it was 2.96 µM (active); in experiment [8] it was 2.96 µM (active).
For `Cc1c(N)nc([C@H](CC(N)=O)NC[C@@H](N)C(N)=O)nc1C(=O)N[C@H](C(=O)N[C@@H](C)[C@H](O)[C@@H](C)C(=O)N[C@@H](C(=O)NCCc1nc(-c2nc(C(=O)NCCC[S+](C)C)cs2)cs1)[C@@H](C)O)C(O[C@H]1O[C@H](CO)[C@H](O)[C@@H](O)[C@@H]1O[C@H]1O[C@H](CO)[C@@H](O)[C@H](OC(N)=O)[C@H]1O)c1cnc[nH]1` (stereo partly drawn), in [1], the viability (% of control) is 16%. For the same compound, the Potency result in experiment [2] and in experiment [3] was “inactive” throughout. Also, the Potency was 1.05 µM (active) in experiment [4], 264 nM (active) in experiment [5], 418 nM (active) in experiment [6] and 2.96 µM (active) in experiment [8].
Turning to `CCCCCC[C@H]1C(=O)O[C@H](C)[C@H](NC(=O)c2cccc(NC=O)c2O)C(=O)O[C@@H](C)[C@@H]1OC(=O)CC(C)C`, in experiment [1], the viability (% of control) turned out to be 85.6%. The Potency entry in [2] and in experiment [3] was “inactive” throughout. Further, the Potency is 0.0418 µM (active) in experiment [4], 105 nM (active) in experiment [5], 83.3 nM (active) in experiment [6] and 2.96 µM (active) in experiment [8].
For `O=S(=O)(F)Cc1ccccc1`, the viability (% of control) in experiment [1] worked out at 97.3%. Moreover, the Potency entry in experiment [2], in experiment [3], in experiment [9], in experiment [7] and in experiment [8] was “inactive” each time. For the same compound, the Potency in experiment [4] was 0.0418 µM (active).
